Active and inactive are the calls of the source. Unless noted, how the calls were made is not given here.
Assays:
[1] = anti-His antibody binders, primary screen, artefact control for SMM control protein annotation, biochemical, small-molecule microarray, 635 nm fluorescence (AID 1128); details: anti-His Alexa647 antibody binding, higher = more signal;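 further: score merges feature fluorescence with signal-to-noise for each printed compound spot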
[2] = test system: Human papillomavirus type 1a E7 protein (residues 1-88); test: HPV1a E7 small-molecule binders, primary screen, biochemical, small-molecule microarray, residues 1-88, 635 nm (AID 1129); details: small-molecule microarray binding, fluorescence 635 nm; higher = more signal
[3] = biological target: Focal adhesion kinase 1 (Homo sapiens) (UniProt Q05397); test: small-molecule microarray binders of FAK, primary screen, biochemical, 635/667 nm fluorescence, BSA, DTT (AID 1130); details: PTK2 binding, 635 nm fluorescence, higher = more signal;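 further: composite of spot emission at 667 nm and signal to noise over triplicate slides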
[4] = test system: Fibrinogen (Alexa647-labelled); test: fibrinogen binders on compound microarrays, profiling panel, artefact control for SMM control-protein annotation, biochemical, small-molecule microarray, 635/667 nm fluorescence (AID 1131); details: fibrinogen-A647 binding fluorescence, higher = more signal;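 further: z-score merges 667 nm fluorescence with per-spot signal-to-noise over triplicate slides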
[5] = biological target: Follistatin (Homo sapiens) (UniProt P19883); test: follistatin binders on small-molecule microarrays, primary screen, biochemical, small-molecule microarray, 635/667 nm fluorescence (AID 1132); details: FST binding, 635 nm fluorescence, higher = more signal
[6] = biological target: Fibroblast growth factor 2 (Homo sapiens) (UniProt P09038); test: FGF2 binders on small-molecule microarrays, primary screen, biochemical, small-molecule microarray, 635/667 nm fluorescence (AID 1133); details: small-molecule microarray binding, FGF2, fluorescence 635/667; higher = more signal
[7] = mitochondrial membrane potential change in A549 cells, profiling panel, cell-based, JC-1 fluorescence, basal, 24 h, 100 nL (AID 1138); details: higher = more signal;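 further: A549 lung adenocarcinoma cells under basal conditions with no added stimulus; test concentration not given here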
[8] = test system: Lefty1; test: Lefty1 binders on small-molecule microarrays, primary screen, biochemical, small-molecule microarray, 635/667 nm fluorescence (AID 1139); details: small-molecule microarray binding, fluorescence 635/667; higher = more signal
[9] = test system: wheat germ agglutinin (Triticum aestivum), Alexa647-labelled; test: wheat germ agglutinin binders on compound microarrays, profiling panel, artefact control for SMM control-protein annotation, biochemical, small-molecule microarray, 635/667 nm fluorescence (AID 1140); details: WGA-A647 binding, 635 nm fluorescence, higher = more signal;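 further: score merges 667 nm feature emission with signal to noise over triplicate slides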
[10] = biological target: Luciferin 4-monooxygenase (Photinus pyralis) (UniProt P08659); test: firefly luciferase enzyme inhibitors, primary screen, biochemical, luminescence, purified enzyme, 2006 set (AID 1141); details: SteadyGlo luminescence, 30 min, higher = more signal, called active from +8 up or from −8 down;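 further: cell-free assay with purified firefly luciferase at 100 ng per well in PBS; test concentration not given here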
[11] = test system: Wnt5a (protein binding on small-molecule microarray); test: Wnt5a binders on small-molecule microarray, primary screen, biophysical, 635/667 nm fluorescence (AID 1142); details: 635 nm fluorescence, higher = more signal;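 further: fluorescence read at 667 nm with signal to noise per printed feature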
[12] = cell viability in Huh7 cells, primary screen, cytotoxicity control for HCV replication inhibitor project, CellTiter-Glo luminescence, basal, 48 h (AID 1143); details: Huh7 HCV replicon, higher = more signal, called active from +8 up or from −8 down;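 further: Huh7 hepatoma cells carrying a hepatitis C replication reporter with no stimulus; test concentration not given here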
[13] = P. aeruginosa biofilm formation inhibitors, primary screen, PAO1 strain, BacTiter-Glo luminescence, LB-PBS (AID 1144); details: 12 h, higher = more signal
[14] = CREB reporter modulators without forskolin, primary screen, cell-based, PC12, CRE-LacZ reporter, unstimulated (AID 1145); details: no forskolin, luminescence, 4.5 h, higher = more signal, called active from +8 up or from −8 down
[15] = CREB reporter modulators under forskolin, primary screen, cell-based, PC12, CRE-LacZ reporter, forskolin-stimulated (AID 1146); details: luminescence, 4.5 h, higher = more signal, called active from +8 up or from −8 down;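 further: PC12 cells with 6xCRE LacZ reporter stimulated by forskolin 10 µM; beta-galactosidase reporter signal reflecting CREB driven transcription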
[16] = biological target: Streptavidin (Streptomyces avidinii) (UniProt P22629); test: streptavidin binders on small-molecule microarray, primary screen, artefact control for SMM compound annotation, biophysical, 635/667 nm fluorescence (AID 1147); details: streptavidin binding, higher = more signal;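 further: signal reflects streptavidin binding to arrayed compounds as a control protein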
[17] = small-molecule binders of probe aInhba, primary screen, biochemical, small-molecule microarray, 635/667 nm fluorescence (AID 1148); details: higher = more signal;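 further: score merges 667nm spot fluorescence with signal-to-noise for antibody binding to printed compounds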
[18] = biological target: Torsin-1A (Homo sapiens) (UniProt O14656); test: torsin A binders from cell lysate, primary screen, small-molecule microarray, wild-type, 635/667 nm (AID 1149); details: COS7 hTOR1A-WT lysate, 635 nm fluorescence, higher = more signal
[19] = biological target: Torsin-1A (Homo sapiens) (UniProt O14656); test: small-molecule binders of mutant TOR1A in lysate, primary screen, cell lysate, small-molecule microarray, COS7 lysate, 635/667 nm fluorescence (AID 1150); details: COS7 hTOR1A mutant lysate, 635 nm fluorescence, higher = more signal;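 further: score pools 667 nm emission and signal to noise measuring lysate protein binding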
[20] = test system: Sonic hedgehog protein (Shh); test: small-molecule binders of Shh protein, primary screen, biochemical, small-molecule microarray, 635/667 nm fluorescence (AID 1151); details: small-molecule microarray binding, 635 nm fluorescence; higher = more signal;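 further: Shh protein binding to compounds spotted on small-molecule microarray slides; score combines spot fluorescence intensity with signal-to-noise across triplicate slides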

Luciferin 4-monooxygenase (Photinus pyralis), sequence (P08659 whole entry, looked up): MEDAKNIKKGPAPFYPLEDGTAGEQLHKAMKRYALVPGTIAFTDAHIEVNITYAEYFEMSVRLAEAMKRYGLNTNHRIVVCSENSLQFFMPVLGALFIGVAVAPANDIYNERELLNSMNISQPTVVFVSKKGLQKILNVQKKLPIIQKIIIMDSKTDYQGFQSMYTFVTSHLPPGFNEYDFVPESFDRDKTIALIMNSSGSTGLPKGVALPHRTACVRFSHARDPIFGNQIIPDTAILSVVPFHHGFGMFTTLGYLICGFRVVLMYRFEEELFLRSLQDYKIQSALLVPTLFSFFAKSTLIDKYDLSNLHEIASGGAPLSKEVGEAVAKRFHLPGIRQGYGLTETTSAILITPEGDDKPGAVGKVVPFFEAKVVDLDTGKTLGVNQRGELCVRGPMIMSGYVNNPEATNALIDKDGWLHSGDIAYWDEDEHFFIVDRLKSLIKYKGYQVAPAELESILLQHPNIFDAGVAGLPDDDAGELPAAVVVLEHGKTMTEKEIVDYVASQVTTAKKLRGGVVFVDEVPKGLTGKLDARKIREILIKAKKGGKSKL
Torsin-1A (Homo sapiens), sequence (O14656 whole entry, looked up): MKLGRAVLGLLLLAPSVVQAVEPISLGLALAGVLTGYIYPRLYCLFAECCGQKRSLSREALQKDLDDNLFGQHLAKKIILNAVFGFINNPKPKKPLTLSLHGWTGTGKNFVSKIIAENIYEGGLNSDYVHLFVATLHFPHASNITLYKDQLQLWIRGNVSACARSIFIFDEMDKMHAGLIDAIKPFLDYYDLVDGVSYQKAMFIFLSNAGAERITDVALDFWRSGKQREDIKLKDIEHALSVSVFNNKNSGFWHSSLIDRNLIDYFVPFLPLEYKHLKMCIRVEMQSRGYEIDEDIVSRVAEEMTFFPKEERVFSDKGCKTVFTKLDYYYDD
Streptavidin (Streptomyces avidinii), sequence (P22629 whole entry, looked up): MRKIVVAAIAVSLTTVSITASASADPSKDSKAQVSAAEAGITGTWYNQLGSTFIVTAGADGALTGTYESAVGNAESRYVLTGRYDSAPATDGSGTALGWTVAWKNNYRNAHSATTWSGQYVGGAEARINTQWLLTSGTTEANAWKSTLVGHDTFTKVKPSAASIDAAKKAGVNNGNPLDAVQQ
Follistatin (Homo sapiens), sequence (P19883 whole entry, looked up): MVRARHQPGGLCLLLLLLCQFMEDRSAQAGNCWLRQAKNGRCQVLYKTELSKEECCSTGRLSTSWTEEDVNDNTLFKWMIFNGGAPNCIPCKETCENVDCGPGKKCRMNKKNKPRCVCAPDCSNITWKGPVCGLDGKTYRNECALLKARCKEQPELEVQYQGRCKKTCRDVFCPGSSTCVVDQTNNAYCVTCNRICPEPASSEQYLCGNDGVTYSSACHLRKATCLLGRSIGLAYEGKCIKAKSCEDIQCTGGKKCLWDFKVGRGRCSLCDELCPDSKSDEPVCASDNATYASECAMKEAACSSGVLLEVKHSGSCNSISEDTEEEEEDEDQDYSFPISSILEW
Focal adhesion kinase 1 (Homo sapiens), sequence (Q05397 whole entry, looked up): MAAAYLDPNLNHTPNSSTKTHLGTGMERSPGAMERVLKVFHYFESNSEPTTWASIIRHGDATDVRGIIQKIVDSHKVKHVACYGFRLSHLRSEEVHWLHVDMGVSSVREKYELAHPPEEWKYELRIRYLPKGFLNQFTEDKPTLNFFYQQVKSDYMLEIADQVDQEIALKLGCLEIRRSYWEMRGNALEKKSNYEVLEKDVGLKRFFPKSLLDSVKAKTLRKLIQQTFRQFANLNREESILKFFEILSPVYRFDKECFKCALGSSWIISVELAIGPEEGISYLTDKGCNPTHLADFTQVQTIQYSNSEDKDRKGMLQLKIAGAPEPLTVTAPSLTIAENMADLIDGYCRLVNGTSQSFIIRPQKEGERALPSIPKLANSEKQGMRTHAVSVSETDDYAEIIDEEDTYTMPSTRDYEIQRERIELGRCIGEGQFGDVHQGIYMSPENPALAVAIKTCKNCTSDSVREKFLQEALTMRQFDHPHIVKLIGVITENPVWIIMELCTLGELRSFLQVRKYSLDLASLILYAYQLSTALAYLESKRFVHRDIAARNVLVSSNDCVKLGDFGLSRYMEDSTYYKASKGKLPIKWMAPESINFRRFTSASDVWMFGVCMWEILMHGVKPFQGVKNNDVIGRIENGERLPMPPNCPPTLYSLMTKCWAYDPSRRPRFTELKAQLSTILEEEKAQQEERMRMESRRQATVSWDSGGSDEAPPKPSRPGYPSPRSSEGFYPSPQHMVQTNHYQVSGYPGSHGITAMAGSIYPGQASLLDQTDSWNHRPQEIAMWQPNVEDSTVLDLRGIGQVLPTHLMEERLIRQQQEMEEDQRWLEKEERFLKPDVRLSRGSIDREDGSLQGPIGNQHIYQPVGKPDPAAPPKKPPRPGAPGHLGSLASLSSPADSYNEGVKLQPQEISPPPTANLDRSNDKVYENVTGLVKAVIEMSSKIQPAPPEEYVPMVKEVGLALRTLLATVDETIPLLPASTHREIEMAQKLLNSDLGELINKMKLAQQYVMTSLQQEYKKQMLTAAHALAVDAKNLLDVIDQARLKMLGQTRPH
Fibroblast growth factor 2 (Homo sapiens), sequence (P09038 whole entry, looked up): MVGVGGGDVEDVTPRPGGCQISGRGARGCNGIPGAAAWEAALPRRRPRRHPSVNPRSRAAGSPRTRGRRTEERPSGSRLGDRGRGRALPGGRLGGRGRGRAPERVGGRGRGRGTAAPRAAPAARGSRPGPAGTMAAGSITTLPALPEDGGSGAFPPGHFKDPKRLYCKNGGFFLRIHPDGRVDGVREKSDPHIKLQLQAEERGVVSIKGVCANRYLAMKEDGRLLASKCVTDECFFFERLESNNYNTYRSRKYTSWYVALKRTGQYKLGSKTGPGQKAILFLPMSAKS

Row | Compound | composite z-score [1] | composite z-score [2] | composite z-score [3] | composite z-score [4] | composite z-score [5] | composite z-score [6] | z-score [7] | composite z-score [8] | composite z-score [9] | z-score [10] | composite z-score [11] | z-score [12] | z-score [13] | z-score [14] | z-score [15] | composite z-score [16] | composite z-score [17] | composite z-score [18] | composite z-score [19] | composite z-score [20]
1 | Cc1ccc(S[C@]2(C(=O)NC(C)C)CC(=O)N(C3Cc4ccccc4C3)[C@@H]2c2ccc(CO)cc2I)cc1 | -0.641 | -0.597 | -0.602 | -0.779 | -0.172 | 0.188 | 1.37 | -2.2 | -0.412 | 0.507 (inactive) | -0.511 | -1.83 (inactive) | -0.0878 (inactive) | 0.622 (inactive) | 1.28 (inactive) | -0.959 | -0.355 | -1.49 | -0.009 | -0.274
2 | CO[C@H]1O[C@H](CO)[C@@H](OC(=O)Nc2ccc(C(F)(F)F)cc2)[C@H](OC(=O)Nc2ccc3c(c2)OCO3)[C@H]1OC(=O)Nc1ccc2c(c1)OCO2 | 2.97 | 1.17 | 1.33 | 0.806 | 0.977 | 0.395 | -1.16 | 0.871 | 1.07 | -7.72 (inactive) | 0.259 | -4.23 (inactive) | 0.558 (inactive) | 1.54 (inactive) | 1.38 (inactive) | 0.656 | 0.234 | 0.201 | 0.746 | 0.99
3 | C=CCN1C(=O)[C@@]2(O[C@@H](CCn3cc([C@H](O)c4ccccc4)nn3)[C@H]([Si](C)(C)c3ccc(OC)cc3)[C@H]2C)c2ccccc21 | 0.351 | 1.14 | 0.287 | 0.371 | 1.18 | 0.761 | 0.493 | 1.2 | 0.875 | 0.586 (inactive) | 0.351 | -3.85 (inactive) | 0.0526 (inactive) | 3.9 (inactive) | -0.448 (inactive) | -0.0664 | 0.134 | -0.0628 | -0.168 | 1.7
4 | COCCOC(=O)N1C(=O)[C@@]2(c3cc(C#CC4=CCCCC4)ccc31)[C@H](c1ccccc1OCCO)N1[C@H](c3ccccc3)[C@H](c3ccccc3)OC(=O)[C@H]1[C@@H]2C(=O)N1CCc2cc(OC)c(OC)cc2C1 | 0.891 | 1.2 | 0.204 | 0.764 | 1.28 | 0.917 | -0.682 | 0.555 | 0.441 | -1.97 (inactive) | 0.316 | -1.93 (inactive) | -0.455 (inactive) | 1.03 (inactive) | 0.904 (inactive) | -0.0953 | -0.305 | -0.148 | 0.536 | 1.79
5 | COC(=O)[C@H](Cc1ccccc1)N1CC(/C=C/C2CC2)=C[C@@H]1[C@@H](O)Cc1ccccc1 | 0.303 | 1.14 | 0.28 | 0.971 | 0.958 | 0.418 | 0.33 | 1.26 | 0.982 | -0.186 (inactive) | 0.624 | -1.63 (inactive) | -1.18 (inactive) | 3.31 (inactive) | 5.89 (inactive) | 0.756 | 0.0471 | 0.957 | -0.038 | 1.81
6 | C=C[C@H](COC(C)=O)NS(=O)(=O)c1ccc(Br)cc1 | 0.207 | -0.575 | -0.0533 | 0.382 | 1.27 | -0.0651 | 0.695 | 0.17 | 0.146 | -0.503 (inactive) | -0.0966 | 0.0651 (inactive) | -0.0168 (inactive) | 0.26 (inactive) | 0.678 (inactive) | 1.16 | -0.0762 | 0.119 | -0.214 | 0.382
7 | Cc1ccc(C(C)CC(O)C2C=CC3C(=O)N(c4ccccc4)C(=O)C3N2Nc2ccc(C(C)C)cc2)o1 (stereo not given) | 0.953 | 1.16 | 0.423 | 0.59 | 0.75 | -0.14 | -0.678 | -0.795 | 1.15 | -0.528 (inactive) | 0.301 | 0.183 (inactive) | -0.203 (inactive) | 0.246 (inactive) | 0.0702 (inactive) | 1.33 | 0.343 | 0.216 | 0.715 | 0.154
8 | COC(=O)[C@@]1(Cc2ccc(F)cc2)[C@H]2c3cc(C(=O)N4CCCC4)n(CCc4c[nH]c5ccc(OC)cc45)c3C[C@H]2CN1C(=O)c1ccccc1 | 2.4 | 1.22 | 2.48 | 0.845 | 0.685 | 0.6 | -1.17 | 0.385 | 0.977 | 1.64 (inactive) | 1.51 | -4.66 (inactive) | -0.23 (inactive) | 0.0041 (inactive) | -0.556 (inactive) | 1.53 | 1.62 | 0.844 | 0.736 | 0.0332
9 | C=C(CCCC)/C(=C/C[C@@H](OC(C)=O)c1ccc(CO)o1)c1cc(C(=O)OC)ccc1OC | 0.746 | 0.961 | 0.506 | 0.715 | 1.33 | 1.17 | 0.522 | 1.22 | 0.454 | -2.87 (inactive) | 0.259 | 0.0294 (inactive) | -0.504 (inactive) | 3.68 (inactive) | 2.34 (inactive) | 0.498 | -0.0405 | 0.436 | 0.371 | 2.15
10 | COCC(=C=CC[C@H](O)c1cccc(OCCO)c1)C[C@H](O)c1ccccn1 | 0.344 | 0.273 | -0.296 | 0.521 | 1.37 | 0.89 | 1.07 | 1.37 | 0.613 | -0.266 (inactive) | 0.467 | -0.0843 (inactive) | -0.368 (inactive) | 1.34 (inactive) | -0.527 (inactive) | -0.368 | 0.0497 | -0.733 | -0.526 | 1.59
